High-throughput results: PubChem, several laboratories
In the library only some 5.3% were active in any assay of this set; here they are far more common.
HIF activator: HIF pathway transcriptional activators, primary screen, cell-based, U2OS HRE-luciferase, luminescence. U2OS HRE-luciferase reporter; normalized: DMSO 0%, desferrioxamine 100%. activation, % at 7.5 µM (by protocol). 300,000 compounds, 0.32% hits;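 active = mean activation of at least 10% of the iron chelator positive control signal, with at least half of replicates also reaching 10%; inconclusive = mean and replicate majority disagree about reaching 10%; inactive = mean and most replicates under 10%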
PfM18AAP inh: PfM18AAP inhibitors, malaria aminopeptidase, primary screen, biochemical, QFRET, recombinant enzyme; M18 aspartyl aminopeptidase (Plasmodium falciparum 3D7); H-Glu-NHMec fluorogenic cleavage; inhibition, % at 7.35 µM; 290,000 compounds, 1.2% hits; AID 1822, 2009;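 active = inhibition above the campaign mean inhibition over all tested compounds plus 3 SD, cut at about 28% in these data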;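 also: 0% = plate median of test compound wells and 100% = 2 mM ZnCl2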
Mot1-301 SUMO: yeast Mot1-301 growth rescue at high temperature, primary screen, SUMOylation pathway inhibitor project, S. cerevisiae, ATP luminescence, 38.5C | S. cerevisiae Mot1-301 growth rescue; percent above DMSO median, 100 means doubled | growth rescue, % at 18.8 µM | 320,000 compounds, 1% hits | AID 2716, 2010;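 active = every valid replicate shows activation above 250% relative to neutral control wells; inactive = the rest, any valid replicate at or below 250%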;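 also: OY570 slx delta 5 strain wells were the positive control but not used for scaling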
ALR inh: inhibitors of human ALR sulfhydryl oxidase, primary screen, biochemical, H2O2 detection, HRP-luminol luminescence, single point; inhibition, % (concentration not given with the values); AID 485317, 2010; 290,000 compounds, 3.8% hits; purified ALR, DTT oxidation; FAD-linked sulfhydryl oxidase ALR (Homo sapiens), P55789;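 active = mean replicate inhibition above about 79%, with every replicate also reaching it, limit read from the data; inconclusive = only one of the two criteria met; inactive = mean below limit and not every replicate reaching it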
Target sequence (P55789 whole entry, looked up): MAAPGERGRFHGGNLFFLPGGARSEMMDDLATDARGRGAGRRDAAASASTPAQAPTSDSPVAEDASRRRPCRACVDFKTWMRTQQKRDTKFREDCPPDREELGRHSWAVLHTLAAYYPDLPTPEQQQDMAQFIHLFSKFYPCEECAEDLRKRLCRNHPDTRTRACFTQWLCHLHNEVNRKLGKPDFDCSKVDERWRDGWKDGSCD
Mot1 SUMO dose: growth restoration of Mot1-301 yeast on galactose, dose response, SUMO pathway inhibitor project, whole organism, S. cerevisiae, ATP luminescence, cherry-picked samples | shares compounds with Mot1-301 SUMO | S. cerevisiae Mot1-301 galactose growth, 24 h; -100 = growth of slx-deleted rescue strain | growth activity, percent, % at 42 µM | 2,300 tested, under 10 active | AID 493004, 2010;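 active = Signal drops as the depositor expects, and the fitted half-maximal dose is no more than ten times the top valid tested dose; inconclusive = Poor fit, or a flat curve whose signal drops by 30% to 70%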;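 also: more negative values mean stronger growth rescue toward the control strain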
* = called active by the depositor.

Results for O=C(c1ccncc1)N(Cc1ccccc1)Cc1nc2ccccc2c(=O)[nH]1 ?
HIF activator: 0; PfM18AAP inh: 2; Mot1-301 SUMO: 414*; ALR inh: -3; Mot1 SUMO dose: 0

How did Cc1ccn(CC(=O)N/N=C/c2cc([N+](=O)[O-])ccc2O)n1 do in these assays?
HIF activator: -1; PfM18AAP inh: 5; Mot1-301 SUMO: 408; ALR inh: 1

What do the screens show for `Cc1ccc(CN2CCSc3ccc(C(=O)N4CCN(c5ncccn5)CC4)cc32)cc1`?
HIF activator: 0; PfM18AAP inh: -6; Mot1-301 SUMO: 8; ALR inh: 6

How did CCNC(=S)Nc1ccc(C)c(S(=O)(=O)Nc2ccccc2OC)c1 do in these assays?
HIF activator: 0; PfM18AAP inh: 7; Mot1-301 SUMO: 398*; ALR inh: 4; Mot1 SUMO dose: -1

Results for CCNC(=O)NC1c2ccccc2CSc2ccccc21 (stereo not given) ?
HIF activator: 3; Mot1-301 SUMO: 614*; ALR inh: -10; Mot1 SUMO dose: 0

How did Cn1c(SCC(=O)Nc2cccc(F)c2)nnc1-c1cc2ccccc2o1 do in these assays?
HIF activator: 0; PfM18AAP inh: 1; Mot1-301 SUMO: -2; ALR inh: -4

What do the screens show for `COc1cc(/C=N/NC(N)=O)cc([N+](=O)[O-])c1O`?
HIF activator: 0; PfM18AAP inh: 22; Mot1-301 SUMO: 33; ALR inh: 59

Results for CCOc1ccccc1NC(=O)NCCC1=CCCCC1 ?
HIF activator: 0; PfM18AAP inh: 0; Mot1-301 SUMO: -10

What do the screens show for `Oc1c(Br)cc(Br)cc1C=Nc1cccnc1`?
HIF activator: 0; PfM18AAP inh: 30*; Mot1-301 SUMO: 481*; Mot1 SUMO dose: -1

Results for CN(C(=O)CSc1nc(-c2ccccc2)c(-c2ccccc2)o1)C1CCS(=O)(=O)C1 (stereo not given) ?
HIF activator: 0; PfM18AAP inh: -7; Mot1-301 SUMO: 543*; ALR inh: 1; Mot1 SUMO dose: 1

What do the screens show for `Nc1ccc(OCc2ccco2)cc1`?
HIF activator: 0; PfM18AAP inh: -8; Mot1-301 SUMO: 19; ALR inh: 1

How did Cc1ccccc1NC(=O)C1CCN(c2cc(-c3ccccc3)nc3ncnn23)CC1 do in these assays?
HIF activator: 0; PfM18AAP inh: -2; Mot1-301 SUMO: 14; ALR inh: -8

How did CCN(c1ccccc1)S(=O)(=O)c1ccc2c(c1)N(C(C)=O)CCS2 do in these assays?
HIF activator: -1; PfM18AAP inh: 3; Mot1-301 SUMO: 0; ALR inh: -5

Results for CC(C)(C)c1ccc(CN(Cc2ccccc2)C(c2ccccn2)c2nnnn2C(C)(C)C)cc1 (stereo not given) ?
HIF activator: -2; PfM18AAP inh: -2; Mot1-301 SUMO: 505*; ALR inh: -8; Mot1 SUMO dose: 0

What do the screens show for `Cc1ccc(S(=O)(=O)NC2CCCCCCC2)cc1`?
HIF activator: 0; PfM18AAP inh: -2; Mot1-301 SUMO: 454*; ALR inh: -4; Mot1 SUMO dose: 1

Results for Cc1ccc(S(=O)(=O)N2CCCOC2CNC(=O)C(=O)NCc2ccncc2)cc1 (stereo not given) ?
HIF activator: 0; PfM18AAP inh: 1; Mot1-301 SUMO: 78; ALR inh: -1

How did Cc1c(C(=O)N2CCN(CCc3ccccc3)CC2)oc2ccccc12 do in these assays?
HIF activator: 0; PfM18AAP inh: -4; Mot1-301 SUMO: 707*; ALR inh: -8; Mot1 SUMO dose: -1

What do the screens show for `CC1CCCN(C(=O)CSc2nnc(-c3ccncc3)n2C)C1` (stereo not given)?
HIF activator: 0; PfM18AAP inh: -8; Mot1-301 SUMO: -22; ALR inh: -3

What do the screens show for `Cc1ccccc1-n1c(-c2cccnc2)n[nH]c1=S`?
HIF activator: 0; PfM18AAP inh: 18; Mot1-301 SUMO: active; ALR inh: 50; Mot1 SUMO dose: 0

Results for O=c1[nH]nc(Cc2ccc(-c3ccccc3Cl)o2)c2ccccc12 ?
HIF activator: 2; PfM18AAP inh: -6; Mot1-301 SUMO: 360*; ALR inh: -11; Mot1 SUMO dose: 0

How did CN(C)S(=O)(=O)c1ccc(Cl)c(NC(=O)CN2C(=O)NC(C)(C3CC3)C2=O)c1 (stereo not given) do in these assays?
HIF activator: 0; PfM18AAP inh: -1; Mot1-301 SUMO: 651*; ALR inh: -11; Mot1 SUMO dose: 0

How did CN(C/C=C/c1ccccc1[N+](=O)[O-])Cc1ccccc1 do in these assays?
HIF activator: -2; PfM18AAP inh: 9; Mot1-301 SUMO: 372*; ALR inh: -9; Mot1 SUMO dose: 0

What do the screens show for `Cc1nc2ccc(NC(=O)c3ccc(S(=O)(=O)N4CCOCC4)cc3)cc2s1`?
HIF activator: 0; PfM18AAP inh: -1; Mot1-301 SUMO: active; ALR inh: -8; Mot1 SUMO dose: 0

Results for C/C(=N\NC(=O)c1ccncc1)c1ccc(N2CCOCC2)cc1 ?
Mot1-301 SUMO: -8; ALR inh: 60

What do the screens show for `COc1ccc(N2CC(O)=C(c3nc(-c4ccccc4)cs3)C2=N)cc1`?
HIF activator: 0; PfM18AAP inh: -2; Mot1-301 SUMO: -10

How did CC(Oc1ccccc1)C(=O)Nc1ccccc1O (stereo not given) do in these assays?
HIF activator: 0; PfM18AAP inh: 12; Mot1-301 SUMO: 568*; ALR inh: 90*; Mot1 SUMO dose: 1

Results for CC(C)C[C@@H](CO)N1CCN(Cc2cccnc2)CCC1=O ?
HIF activator: 0; PfM18AAP inh: 0; Mot1-301 SUMO: 621*; ALR inh: 1; Mot1 SUMO dose: 0

What do the screens show for `Cc1sc2nc(CSC(C)C(=O)N(C)CC(=O)Nc3ccccc3C(F)(F)F)[nH]c(=O)c2c1C` (stereo not given)?
HIF activator: -3; Mot1-301 SUMO: -5; ALR inh: 60

What do the screens show for `Cc1ccc(-c2nn(-c3ccccc3)cc2C(=O)N2CCN(c3ccccn3)CC2)cc1`?
HIF activator: 1; PfM18AAP inh: 1; Mot1-301 SUMO: 596*; ALR inh: -11; Mot1 SUMO dose: 1

How did Cn1ccnc1SCC(=O)c1ccc(OC(F)F)cc1 do in these assays?
HIF activator: 2; PfM18AAP inh: 0; Mot1-301 SUMO: 13

How did CC(C)(C)c1ccc(NC(=O)c2ccsc2)cc1 do in these assays?
HIF activator: 0; PfM18AAP inh: 4; Mot1-301 SUMO: 5; ALR inh: -8

How did Oc1ccc(C(=S)N2CCCCC2)cc1Cl do in these assays?
HIF activator: 1; PfM18AAP inh: -1; Mot1-301 SUMO: -4; ALR inh: 44
